Test results taken from PubChem BioAssay (NCATS).
Several values for one entry are separate records, joined by “and”; a condition that tells them apart may be missing. Identical values can stand only once. Records with an inconclusive call do not appear. Activity calls are given as the source filed them. Unless noted, calls follow the shape of the dose curve; as a rule, active = well fitted curve in the direction sought with a large enough effect; inconclusive = small, poorly fitted or top-dose-only effect, or another doubt; inactive = no such curve, though single readings can be large; an effect the other way counts as inactive or inconclusive.

Experiments:
[1] = AP1 Signaling Pathway (AID 357; active = well fitted curve in either direction with a large enough effect, not every such curve was filed as active;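 also: ME-180 reporter cells stimulated with EGF at its EC50 level; % is scaled to controls: 0 for no effect and ±100 for the full control effect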); conditions: ME-180 AP-1-bla reporter, EGF-induced, beta-lactamase ratio, 5 h; at 38 µM (top of the series)
Procedure, shortened: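 Titration-series screen for positive or negative modulators of EC50 EGF-induced signaling in ME-180 cells carrying an AP-1-driven beta-lactamase reporter. After 5 hours at 37 degrees Celsius, CCF4 460nm/530nm emission ratio gave %Activity; AC50 values derived.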

[2] = target: Cytochrome P450 1A2 (Homo sapiens) (UniProt P05177); assay: p450-cyp1a2 (AID 410; calls by dose curve;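 also: -100% = full effect of reference inhibitor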)
Sequence of Cytochrome P450 1A2 (Homo sapiens) (P05177 whole entry, looked up): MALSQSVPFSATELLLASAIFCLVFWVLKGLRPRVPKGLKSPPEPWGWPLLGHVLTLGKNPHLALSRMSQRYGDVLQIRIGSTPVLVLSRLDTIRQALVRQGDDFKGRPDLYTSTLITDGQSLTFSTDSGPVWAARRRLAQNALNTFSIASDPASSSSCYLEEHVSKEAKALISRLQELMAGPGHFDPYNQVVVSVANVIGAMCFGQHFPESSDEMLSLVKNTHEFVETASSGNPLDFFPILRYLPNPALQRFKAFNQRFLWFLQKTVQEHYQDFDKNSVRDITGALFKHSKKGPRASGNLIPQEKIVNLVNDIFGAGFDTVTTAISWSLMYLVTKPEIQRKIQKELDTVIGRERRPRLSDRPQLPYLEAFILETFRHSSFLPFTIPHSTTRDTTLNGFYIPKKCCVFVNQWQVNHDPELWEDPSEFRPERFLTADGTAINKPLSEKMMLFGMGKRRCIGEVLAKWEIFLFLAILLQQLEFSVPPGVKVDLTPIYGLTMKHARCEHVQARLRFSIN
Procedure, shortened: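 20nM CYP1A2 with 100uM Luciferin-ME (at Km) in 100mM KPO4; compound preincubated 10 min, NADPH regeneration added, 60 min at room temperature. Luciferin quantified by luminescence after detection reagent; normalized to 57 uM furafylline.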

[3] = NFAT Signaling Pathway (AID 444; active = well fitted curve in either direction with a large enough effect, not every such curve was filed as active;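 also: carbachol stimulus at about its EC50 of 1 µM final; % is scaled to controls: 0 for no effect and ±100 for the full control effect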); conditions: Jurkat NFAT-bla M1, carbachol, beta-lactamase ratio, 5 h; at 38 µM (top of the series)
Procedure, shortened: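 Jurkat cells with NFAT-driven β-lactamase reporter and co-expressed M1 receptor, stimulated with carbachol (final 1 uM, ~EC50), compound titration, 5 h at 37 °C. CCF4 loaded 1 h at RT; 460/530 nm ratio gave %activity and AC50.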

[4] = Stat Signaling Pathway (AID 446; active = well fitted curve in either direction with a large enough effect, not every such curve was filed as active;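 also: ME-180 cervical cancer cells given 40 pM IL-6 alongside compound; SIE-controlled beta-lactamase reporter measured as 460/530 nm FRET emission ratio; % is scaled to controls: 0 for no effect and ±100 for the full control effect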); conditions: ME-180 SIE beta-lactamase reporter, IL-6 stimulated, 5 h; at 38 µM (top of the series)
Procedure, shortened: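 Reporter line: ME-180 cervical carcinoma, SIE-beta-lactamase. Treatment: compound with 40 pM IL-6, 5 hrs, 37 C, in low-serum OPTI-MEM with 10 mM HEPES pH 7.3. Detection: 460/530 nm fluorescence.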

[5] = target: Glucocorticoid receptor (Homo sapiens) (UniProt P04150); assay: GR-GFP Redistribution (AID 450;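 active = compounds whose dose series gives a full or clear partial fitted curve of increased nuclear translocation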; also: potency is read from the fitted curve at half-maximal effect); conditions: U2OS GR-GFP nuclear translocation, laser cytometry, 2 h
Sequence of Glucocorticoid receptor (Homo sapiens) (P04150 whole entry, looked up, the tested form may be a part): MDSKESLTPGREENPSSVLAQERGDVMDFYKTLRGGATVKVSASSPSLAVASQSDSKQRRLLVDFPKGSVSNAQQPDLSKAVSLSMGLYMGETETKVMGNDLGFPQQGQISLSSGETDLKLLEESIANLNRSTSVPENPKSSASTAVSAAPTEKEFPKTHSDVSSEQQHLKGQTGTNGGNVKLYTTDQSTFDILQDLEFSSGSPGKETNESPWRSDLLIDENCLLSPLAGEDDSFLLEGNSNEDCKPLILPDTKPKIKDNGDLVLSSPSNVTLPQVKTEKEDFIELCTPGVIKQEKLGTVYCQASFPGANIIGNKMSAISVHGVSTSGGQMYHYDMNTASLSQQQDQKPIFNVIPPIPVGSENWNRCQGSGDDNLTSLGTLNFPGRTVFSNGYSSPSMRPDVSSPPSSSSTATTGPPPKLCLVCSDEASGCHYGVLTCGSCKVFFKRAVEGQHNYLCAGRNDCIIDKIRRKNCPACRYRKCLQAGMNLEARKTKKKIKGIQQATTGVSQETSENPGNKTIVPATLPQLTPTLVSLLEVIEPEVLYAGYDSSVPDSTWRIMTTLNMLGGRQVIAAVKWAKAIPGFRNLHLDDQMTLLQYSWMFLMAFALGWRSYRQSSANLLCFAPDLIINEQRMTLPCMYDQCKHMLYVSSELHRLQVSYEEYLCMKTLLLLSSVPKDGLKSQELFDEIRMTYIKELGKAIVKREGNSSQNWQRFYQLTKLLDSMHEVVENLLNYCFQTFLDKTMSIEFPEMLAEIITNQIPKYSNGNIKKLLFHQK

[6] = target: Glucocorticoid receptor (Homo sapiens) (UniProt P04150); assay: GR-EFC Redistribution (AID 451; calls by dose curve; also: potency is read from the fitted curve at half-maximal effect); conditions: CHO-K1 GR-EFC translocation, beta-gal luminescence, 2 h
Procedure, shortened: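 CHO-K1 cells expressing nuclear EA and GR-ED fragments of b-gal; compounds titrated up to 46 uM final, 2 h at 37 C. GR nuclear translocation read as complemented b-gal luminescence after 1 h RT detection.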

[7] = target: Mitogen-activated protein kinase 10 (Mus musculus) (UniProt Q61831); assay: JNK3 AlphaScreen Assay (AID 530; active = well fitted curve in either direction with a large enough effect, not every such curve was filed as active;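 also: kinase came from lysate of stimulated human HepG2 cells; signal reports phosphorylation of biotinylated GST-cJun 1-79 at Ser73 with 10 µM ATP; % is scaled to controls: 0 for no effect and ±100 for the full control effect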)
Procedure, shortened: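 Pre-activated (IL-1β/TNFα) JNK3 in HepG2 lysates phosphorylates biotin-GST-cJun(1-79), 10 uM ATP; anti-phospho-cJun(Ser73) AlphaScreen read at room temperature, pH 7.6 Tris buffer. Compounds pre-incubated 15 min as titrations.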

[8] = target: 3',5'-cyclic-AMP phosphodiesterase 4B (Homo sapiens) (UniProt Q07343); assay: qHTS Assay for Inhibitors of PDE-IV (AID 607; active = well fitted activation curve with a large enough effect in the main read-out, with a control signal flat, not every such curve was filed as active; also: % of control where 0% means no effect)
Sequence of 3',5'-cyclic-AMP phosphodiesterase 4B (Homo sapiens) (Q07343 whole entry, looked up): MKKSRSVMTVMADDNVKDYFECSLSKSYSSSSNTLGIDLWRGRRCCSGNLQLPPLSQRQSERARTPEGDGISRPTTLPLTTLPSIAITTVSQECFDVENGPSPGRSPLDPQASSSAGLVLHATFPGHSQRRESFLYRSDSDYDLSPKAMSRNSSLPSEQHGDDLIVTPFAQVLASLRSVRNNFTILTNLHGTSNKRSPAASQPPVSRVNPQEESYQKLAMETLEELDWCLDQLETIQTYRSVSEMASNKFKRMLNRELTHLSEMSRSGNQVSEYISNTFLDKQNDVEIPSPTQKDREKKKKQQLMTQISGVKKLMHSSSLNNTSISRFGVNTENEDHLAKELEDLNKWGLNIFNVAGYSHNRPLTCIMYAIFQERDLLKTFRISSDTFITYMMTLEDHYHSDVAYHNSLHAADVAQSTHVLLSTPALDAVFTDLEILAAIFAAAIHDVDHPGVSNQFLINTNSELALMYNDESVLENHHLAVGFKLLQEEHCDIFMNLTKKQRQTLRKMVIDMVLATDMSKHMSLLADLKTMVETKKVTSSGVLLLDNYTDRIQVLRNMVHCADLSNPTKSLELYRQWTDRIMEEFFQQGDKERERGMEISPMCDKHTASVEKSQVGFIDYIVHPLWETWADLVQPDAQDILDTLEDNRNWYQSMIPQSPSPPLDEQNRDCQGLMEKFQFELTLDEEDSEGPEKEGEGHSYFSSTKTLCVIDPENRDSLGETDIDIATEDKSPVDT
Procedure, shortened: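 Cell-based read-out of cAMP via a modified cyclic nucleotide-gated channel and membrane potential dye (535/590 nm) in HEK293 cells expressing PDE4 endogenously. Compounds tested up to 22.9 uM final; 100 uM RO 20-1724 reference.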

[9] = target: Guanine nucleotide-binding protein G(i) subunit alpha-1 (Homo sapiens) (UniProt P63096); assay: qHTS Assay for Inhibitors of RGS12 GoLoco Motif Activity (Green Fluorophore) (AID 879);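 also: 0% = labeled peptide with Gαi1 and full inhibition = labeled peptide alone without protein; negative values mean loss of peptide binding seen as reduced polarization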
Sequence of Guanine nucleotide-binding protein G(i) subunit alpha-1 (Homo sapiens) (P63096 whole entry, looked up): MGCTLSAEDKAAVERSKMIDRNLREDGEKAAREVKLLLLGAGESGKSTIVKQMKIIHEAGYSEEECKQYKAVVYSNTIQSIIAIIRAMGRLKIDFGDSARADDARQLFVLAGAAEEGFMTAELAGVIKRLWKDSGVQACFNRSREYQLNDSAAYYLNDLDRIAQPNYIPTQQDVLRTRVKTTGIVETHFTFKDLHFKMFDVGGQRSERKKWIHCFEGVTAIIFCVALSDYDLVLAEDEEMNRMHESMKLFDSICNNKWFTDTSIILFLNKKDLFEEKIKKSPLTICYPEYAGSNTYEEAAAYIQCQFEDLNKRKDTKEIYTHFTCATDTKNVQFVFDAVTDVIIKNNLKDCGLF
Procedure, shortened: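 Fluorescence polarization assay: 50 nM Gαi1 with 10 nM FITC-labeled RGS12 GoLoco peptide in 10 mM Tris pH 7.5, 150 mM NaCl, 0.1 mM GDP, 0.05% NP40, 10 min at room temperature with compound.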

[10] = target: Cytochrome P450 2C9 (Homo sapiens) (UniProt P11712); assay: qHTS Assay for Inhibitors and Substrates of Cytochrome P450 2C9 (AID 883); also: % is scaled to controls: 0 for no effect and ±100 for the full control effect; nearly all actives have a fitted effect of over 60% in size
Sequence of Cytochrome P450 2C9 (Homo sapiens) (P11712 whole entry, looked up): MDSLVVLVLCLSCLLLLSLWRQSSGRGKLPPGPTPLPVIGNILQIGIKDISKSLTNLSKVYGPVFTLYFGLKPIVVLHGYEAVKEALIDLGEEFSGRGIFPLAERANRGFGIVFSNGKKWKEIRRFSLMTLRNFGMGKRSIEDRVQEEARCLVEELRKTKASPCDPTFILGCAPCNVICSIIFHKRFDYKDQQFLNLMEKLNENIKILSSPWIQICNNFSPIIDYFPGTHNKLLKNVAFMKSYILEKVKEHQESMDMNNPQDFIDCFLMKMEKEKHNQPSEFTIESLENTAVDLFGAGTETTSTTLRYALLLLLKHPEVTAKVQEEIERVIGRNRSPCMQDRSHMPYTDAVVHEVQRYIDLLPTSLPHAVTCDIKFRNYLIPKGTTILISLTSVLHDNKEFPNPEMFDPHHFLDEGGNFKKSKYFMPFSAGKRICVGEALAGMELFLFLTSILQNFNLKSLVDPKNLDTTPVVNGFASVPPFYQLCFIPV
Procedure, shortened: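 Signal: luciferase luminescence reporting luciferin produced by CYP2C9. Conditions: 10nM enzyme, Luciferin-H 100uM at KM, 25mM KPO4, 37C, 60 min NADPH-driven reaction. Reference: 57uM sulphaphenazole as 100% inhibition.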

[11] = target: Cytochrome P450 2D6 (Homo sapiens) (UniProt P10635); assay: qHTS Assay for Inhibitors and Substrates of Cytochrome P450 2D6 (AID 891);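 also: luciferin methyl ether substrate demethylated by CYP2D6 with NADPH regeneration; % is scaled to controls: 0 for no effect and ±100 for the full control effect; nearly all actives have a fitted effect of over 60% in size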
Sequence of Cytochrome P450 2D6 (Homo sapiens) (P10635 whole entry, looked up): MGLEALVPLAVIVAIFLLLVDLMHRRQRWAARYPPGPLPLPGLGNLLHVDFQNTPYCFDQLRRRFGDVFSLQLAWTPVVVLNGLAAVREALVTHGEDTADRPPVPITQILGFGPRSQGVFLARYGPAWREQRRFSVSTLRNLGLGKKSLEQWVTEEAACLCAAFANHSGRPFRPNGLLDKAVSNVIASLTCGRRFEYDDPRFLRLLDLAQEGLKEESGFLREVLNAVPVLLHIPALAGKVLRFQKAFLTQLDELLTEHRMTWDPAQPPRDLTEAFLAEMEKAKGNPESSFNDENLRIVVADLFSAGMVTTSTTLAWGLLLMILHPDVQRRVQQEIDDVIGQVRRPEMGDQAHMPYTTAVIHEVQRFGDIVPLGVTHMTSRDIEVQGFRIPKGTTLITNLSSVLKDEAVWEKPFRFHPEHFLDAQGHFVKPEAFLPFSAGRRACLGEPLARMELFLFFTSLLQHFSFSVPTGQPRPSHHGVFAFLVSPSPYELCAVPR
Procedure, shortened: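 Human CYP2D6 (5 nM) with 30 uM Luciferin-ME EGE (at Km) in 100 mM KPO4, compound preincubated 10 min, then NADPH regeneration system for 60 min at room temperature. Luciferin read by luminescence; normalized to 1.43 uM quinidine.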

[12] = target: Cytochrome P450 2C19 (Homo sapiens) (UniProt P33261); assay: qHTS Assay for Inhibitors and Substrates of Cytochrome P450 2C19 (AID 899); also: % is scaled to controls: 0 for no effect and ±100 for the full control effect; nearly all actives have a fitted effect of over 60% in size
Sequence of Cytochrome P450 2C19 (Homo sapiens) (P33261 whole entry, looked up): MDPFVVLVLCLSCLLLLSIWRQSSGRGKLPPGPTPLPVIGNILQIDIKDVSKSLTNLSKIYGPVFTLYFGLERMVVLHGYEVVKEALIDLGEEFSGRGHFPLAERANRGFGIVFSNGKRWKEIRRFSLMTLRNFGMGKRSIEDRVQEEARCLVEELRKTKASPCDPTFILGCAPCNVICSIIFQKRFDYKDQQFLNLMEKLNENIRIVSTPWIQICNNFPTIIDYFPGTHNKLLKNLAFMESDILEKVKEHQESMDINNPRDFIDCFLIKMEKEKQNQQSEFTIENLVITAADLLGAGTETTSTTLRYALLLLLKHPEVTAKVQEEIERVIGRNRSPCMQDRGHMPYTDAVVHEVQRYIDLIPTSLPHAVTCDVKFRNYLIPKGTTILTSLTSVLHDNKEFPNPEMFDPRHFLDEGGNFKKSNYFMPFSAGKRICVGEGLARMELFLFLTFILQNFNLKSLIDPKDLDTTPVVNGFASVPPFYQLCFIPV
Procedure, shortened: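 Signal comes from luciferase acting on luciferin released by CYP2C19-mediated hydroxylation of Luciferin-H EGE, 10uM (KM). Assay mix: 5nM enzyme, 50mM KPO4; 60 min at 37C with NADPH regeneration. Data normalized against 57uM ketoconazole.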

[13] = Confirmation and Secondary Assay for Modulators of Hemoglobin Beta Chain Splicing at IVS2 654 locus (AID 910);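 also: HeLa cells stably carrying EGFP split by mutant beta-globin IVS2-654 intron; % of control where 0% means no effect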
Procedure, shortened: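 HeLa cells stably expressing EGFP interrupted by β-globin IVS2-654 intron, seeded overnight in Opti-MEM/2% FCS, then treated 2 days at 37 °C. Restored splicing read as total peak GFP intensity per well by laser scanning cytometry (488 nm excitation, 500–520 nm emission); 500 nM antisense PNA as control.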

[14] = Confirmation and Secondary Assay for Modulators of Hemoglobin Beta Chain Splicing at IVS2 705 locus (AID 930);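 also: HeLa cells stably expressing the EGFP-705 splicing reporter; GFP fluorescence per well restored by corrected splicing of the IVS2-705 intron in EGFP; % of control where 0% means no effect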
Procedure, shortened: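 HeLa cells stably carrying EGFP interrupted by mutant beta-globin intron 2 (IVS2-705) treated 2 days at 37C with compound; 500 nM antisense PNA as control. Correct splicing read as total peak GFP intensity per well by laser-scanning cytometry.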

[15] = target: Pyruvate kinase (Leishmania mexicana) (UniProt Q27686); assay: qHTS Validation Assay for Inhibitors of Leishmania Mexicana Pyruvate Kinase (AID 945);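 also: 0% = DMSO only neutral control wells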
Sequence of Pyruvate kinase (Leishmania mexicana) (Q27686 2-499 E452W): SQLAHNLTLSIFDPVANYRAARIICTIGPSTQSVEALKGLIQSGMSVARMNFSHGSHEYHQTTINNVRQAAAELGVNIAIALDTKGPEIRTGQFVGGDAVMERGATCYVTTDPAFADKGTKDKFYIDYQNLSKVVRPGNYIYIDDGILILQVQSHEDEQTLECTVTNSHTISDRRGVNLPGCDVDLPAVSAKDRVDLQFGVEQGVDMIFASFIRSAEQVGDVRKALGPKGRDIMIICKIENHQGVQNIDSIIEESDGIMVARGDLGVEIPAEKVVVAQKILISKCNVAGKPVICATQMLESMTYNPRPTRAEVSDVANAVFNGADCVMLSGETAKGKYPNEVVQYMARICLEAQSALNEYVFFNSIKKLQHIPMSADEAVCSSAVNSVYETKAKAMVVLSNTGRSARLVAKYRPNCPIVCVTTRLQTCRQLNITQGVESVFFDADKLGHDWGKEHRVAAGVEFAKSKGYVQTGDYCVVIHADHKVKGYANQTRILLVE
Procedure, shortened: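 Eight-point qHTS titrations in triplicate, data normalized to DMSO neutral control. Reaction: 0.2 nM LmPYK E451W mutant, 0.5 mM PEP, 0.1 mM ADP, 7 mM MgCl2, pH 7.2, one hour at room temperature; luminescent ATP detection.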

[16] = target: Alpha-galactosidase A (Homo sapiens) (UniProt P06280); assay: Counterscreen for Glucocerebrosidase Inhibitors: qHTS Assay for Human alpha-Galactosidase at pH 4.5 (AID 992); also: 0% is about no effect
Sequence of Alpha-galactosidase A (Homo sapiens) (P06280 whole entry, looked up): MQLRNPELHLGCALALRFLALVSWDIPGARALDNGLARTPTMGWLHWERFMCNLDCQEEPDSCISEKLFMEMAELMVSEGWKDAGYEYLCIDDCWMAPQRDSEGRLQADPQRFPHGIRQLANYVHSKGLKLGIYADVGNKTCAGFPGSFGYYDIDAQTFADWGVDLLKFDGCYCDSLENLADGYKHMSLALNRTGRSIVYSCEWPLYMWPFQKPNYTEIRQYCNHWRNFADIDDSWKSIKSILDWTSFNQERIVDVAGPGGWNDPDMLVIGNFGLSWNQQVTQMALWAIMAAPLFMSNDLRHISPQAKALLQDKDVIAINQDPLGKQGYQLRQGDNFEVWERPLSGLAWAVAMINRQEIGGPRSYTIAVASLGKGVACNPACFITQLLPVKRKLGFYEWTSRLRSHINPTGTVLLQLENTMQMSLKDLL
Procedure, shortened: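 Quantitative HTS: compounds tested from 0.7 nM up to 77 uM against 2 nM enzyme with 80 uM 4-MU alpha-D-galactopyranoside. The 20 min room-temperature reaction is stopped with 1M NaOH/1M glycine, pH 10.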

[17] = target: alpha-glucosidase (Oryza sativa, rice) (UniProt Q653V4); assay: Counterscreen for Glucocerebrosidase Inhibitors: qHTS Assay for Rice alpha-Glucosidase at pH 5.0 (AID 997);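 also: 0% = full activity with enzyme and -100% = basal without enzyme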
Procedure, shortened: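 Rice alpha-glucosidase (4 nM final) with 400 uM 4-methylumbelliferyl-alpha-D-glucopyranoside in citrate buffer pH 5.0, 20 min at room temperature, stopped at pH 10; fluorescence 365/440 nm, compounds 0.7 nM–77 uM, AC50 from Hill fits.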

[18] = Validation of Assay for Modulators of Lamin A Splicing (AID 1459; active = well fitted curve in the direction sought with a large enough effect in the signal ratio; the % refers to the signal ratio;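 also: cells exposed to compound for two days before reading; 0% is about no effect; ratio rise marks activators and ratio drop marks inhibitors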)
Procedure, shortened: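 Splicing correction is reported by an EGFP-containing lamin A minigene in stably transfected S3 HeLa cells, while DsRed2 controls for viability and nonspecific signal. Cells are exposed to compounds for 48 hrs before the GFP over RFP ratio is taken.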

[19] = qHTS Assay for Lipid Storage Modulators (AID 1519; calls by dose curve); conditions: Drosophila S3 cells, BODIPY lipid droplet/cell ratio, laser cytometry, cells loaded with oleic acid
Procedure, shortened: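 Cells seeded at 5,000 per well were treated with compounds over a concentration series and loaded with oleic acid (400 uM, as added). Lipid droplet fluorescence (488 nm excitation, 500-530 nm channel) was read by laser-scanning cytometry and normalized to 20 uM Triacsin C.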

O=C(O)c1cc(=O)c2ccc(Cl)cc2[nH]1
22.6% and 6.02%: max response ([19]; measured here: lipid channel max response)
inactive: activity change, negative = inhibition [1] -5.86% | Potency [2] | activity change, negative = inhibition [3] 3.07% | activity, negative = inhibition [4] 42.7% | Potency [5] > 46 µM | Potency [6] > 46 µM | Potency [7] | Potency [8] | outcome [9] | Potency [10] | Potency [11] | Potency [12] | outcome [13] | outcome [14] | Potency [15] | outcome [16] | outcome [17] | outcome [18] | activity change, negative = inhibition ([19]; at 57.5 µM (top of the series)) 4.77% and 6.7%
15.1% and -2.23%: max response ([19]; measured here: cell count channel max response)
